Several values for one entry are separate records, joined by “and”; a condition that tells them apart may be missing. Identical values can stand only once. This is part of a sample that, as a whole, favours compounds with a hit. Of some 83,000 tested, about 20% had one in any assay.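 Treatment: one concentration, 48 hours, 96-well format. Scoring: percent growth, with anything below 10 considered active.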 Activity calls are given as the source filed them.

The assay relates to SK-MEL-2 melanoma. Briefly: NCI-60 one-dose screen, 48 h (100 = growth as untreated, 0 = no growth, -100 = all killed). The conditions noted are these: 10 µM unless noted. How it is done:
Growth inhibition of the SK-MEL-2 human tumor cell line is measured as a screen for anti-cancer activity. Cells are grown in 96 well plates and exposed to the test compound for 48 hours. Compounds are tested at a single concentration, which is 10^-5 M for most compounds. The reported endpoint is percent growth (GI% or GIPRCNT), where numbers from 0 - 100% represent growth inhibition, and numbers from -100% - 0 represent cell death. For example, a value of 40 represents 60% growth inhibition. A value of 0 means no net growth occurred over the course of the experiment. A value of -40 indicates 40% of cells at the beginning of the experiment died by the end of the experiment. A value of -100 means all cells are dead at the end of the experiment.
NCI-60 Human Tumor Cell Lines Screen was performed using the standard one-dose NCI protocol, which is described in more detail at https://dtp.cancer.gov/discovery_development/nci-60/default.htm.
Compounds with GIPRCNT values below 10 were considered active. Activity score was based on GIPRCNT using the following formula: […]
Score is 0 for GIPRCNT values of 100 or above, 50 for GIPRCNT values of 0, and 100 for GIPRCNT values of -100.
With `O=C(c1ccc(Nc2nccc(NCCCNc3ccnc4cc(Cl)ccc34)n2)cc1)N1CCCCC1`, the growth is 64.5% (inactive). Then `O=C(NNc1ccccc1)C1CCCN1` (stereo not given), with 87.5% (inactive).

For the molecule `CCNC(=O)Nc1ncccc1OCc1ccc(F)cc1`, the growth was 99.8% (inactive). `O=C1Nc2ccccc2/C1=C/c1cccn1CCCCCn1c2ccccc2c(=O)c2ccccc21`: the growth is 84% (inactive).

Regarding `CCOC(=O)c1cnn(-c2ccc(S(N)(=O)=O)cc2)c1N`, the growth is 93.6% (inactive). Then `COc1ccc(NC(=O)Nc2ccccc2CNc2nc(Nc3ccc(OCCN4CCCC4)cc3)ncc2Cl)cc1`, with -20.2% (active). Then `CN(C)C(=O)c1cc2cnc(Nc3ccc(-c4csc5c(=S)cc(N6CCOCC6)oc45)cc3)nc2n1C1CCCC1`, with -24.6% (active); and `O=C([C@H]1C[C@H]1c1ccc(S(F)(F)(F)(F)F)cc1)N1CCN(c2cc(Cl)ccc2C(F)(F)F)CC1`, with 91.7% (inactive). Then `COc1nc2ccc(C)cc2cc1/C=[N+](\[O-])c1ccccc1`, with 100% (inactive). For `Nc1nc(Cl)nc2c1ncn2C1OC(CO)C(O)C1O` (stereo not given), the growth was 82.9% (inactive).

Consider `Clc1ccc2c(NCCN3CCN(c4ccnc(N5CCCC5)n4)CC3)ccnc2c1`, for which the growth was 92.4% (inactive). Then `O=C(CCl)N(O)c1ccc(/C=C/c2ccccc2)cc1`, with 88.1% (inactive) and 77.7% (inactive); and `COc1ccc(N2CCN(S(=O)(=O)c3oc(-c4ccccc4)nc3C#N)CC2)cc1`, with 72.4% (inactive). Then `COc1cccc(NC(=O)c2sc3nc(C)c(C(O)c4ccccc4)cc3c2N)c1` (stereo not given), with 37.8% (inactive); and `COc1cc(CO)cc2cc3ccccc3nc12`, with 111% (inactive). Then `O=C(CCl)n1nnnc1Cc1ccccc1`, with 86.9% (inactive); and `O=c1c2c([nH]c3ccccc13)CCCC2`, with 103% (inactive) and -12% (active); and `[Cu+].[NH-][C@H]1C[N-]C(=O)[C@H]([C@H]2CCN=C(N)N2)[N-]C(=O)/C(=C\NC(N)=O)[N-]C(=O)[C@H](CNC(=O)C[C@@H](N)CCCN)[N-]C(=O)[C@H](CO)[N-]C1=O`, with 108% (inactive). For `Cc1ccc(/C=C(\C#N)c2cc3ccccc3[nH]2)cc1`, the growth was 48.8% (inactive). With `CC(=O)Nc1c(I)c(NC(C)=O)c(I)c(C(=O)O)c1I`, the growth was 111% (inactive) and 93.8% (inactive). Under `O=C1/C(=C/c2ccccc2)CN(C(=O)C(Cl)Cl)C/C1=C\c1ccccc1` stands 38.4% (inactive); under `COc1ccc(/C=C2/C(=O)N=C3N2NC(c2ccccc2)=CN3c2ccccc2)cc1`, 106% (inactive); under `Cc1ccc(/C=C/c2c(C(=O)/C=C/c3ccccc3)c(C)nc3ccccc23)cc1`, 2.34% (active). Consider `O=Nc1ccc(NO)c2ccccc12`, for which the growth is 103% (inactive) and 59.7% (inactive). Under `CCCN1C(=O)/C(=c2\sc3n(c2=O)C2C(NN=3)N(CC)C(=O)N2CC)c2ccccc21` (stereo not given) stands 55% (inactive); under `Nc1ccc(-c2ccc(N)c(Br)c2)cc1Br`, 44% (inactive); under `Cc1c(O)c(O)cc2c3c(oc12)CC(c1ccc2c(c1)OCO2)CC3=O` (stereo not given), 83.8% (inactive). In the case of `CN1CCN(CCNC(=O)c2cccc(CN3c4cccc5c4C(=Cc4cccnc43)N(C)C5=O)c2)CC1`, the growth was 62% (inactive). Then `CC[C@H](C)[C@H](NC(=O)[C@H](CCCCN)NC(=O)[C@H](CCCCN)NC(=O)[C@@H](NC(=O)[C@@H](NC(=O)[C@@H](N)Cc1cnc[nH]1)[C@@H](C)CC)[C@@H](C)CC)C(=O)N[C@@H](CCCNC(=N)N)C(=O)N[C@H](C(=O)N[C@@H](Cc1c[nH]c2ccccc12)C(=O)N[C@@H](Cc1ccc(O)cc1)C(=O)N[C@@H](CCCNC(=N)N)C(=O)N[C@@H](CCCCN)C(=O)N[C@@H](C)C(=O)N[C@@H](Cc1c[nH]c2ccccc12)C(=O)N[C@@H](Cc1cnc[nH]1)C(=O)N[C@H](C(=O)N[C@@H](CC(C)C)C(=O)NCC(=O)N[C@@H](CCCCN)C(=O)N[C@H](C(N)=O)C(C)C)C(C)C)[C@@H](C)O`, with 12.7% (inactive). Under `Cc1ccc2[nH]c(=S)[nH]c(=O)c2c1` stands 111% (inactive); under `COc1cc(C(=O)c2ccccc2C(=O)O)c(OC)c2c1CCCC2`, 115% (inactive); under `O=C(/C=C/C12c3ccccc3C(c3ccccc31)C1C(=O)NC(=O)C12)c1ccncc1` (stereo not given), 46.6% (inactive).

As for `Fc1ccccc1-c1cnn2cc(-c3ccccc3)cnc12`, the growth is 107% (inactive). Then `CCCCCCCCCCCCC[C@H](O)C[C@H](O)[C@H](C)N`, with 113% [1.25 µM] (inactive). Then `Oc1ccccc1C=Nc1ccc(N2CCN(c3ccccc3)CC2)cc1`, with 102% (inactive); and `O=C1CCc2c(sc3[nH]c(=S)n(Cc4ccc(Cl)cc4)c(=O)c23)C1`, with -20.9% (active). Under `COc1ccc(/C=C2\COc3ccc(O)c(O)c3C2=O)c(OC)c1OC` stands 70.3% (inactive).

As for `CCOC(=O)c1nnn(Cc2cc(=O)oc3c2ccc2ccccc23)c1C`, the growth was 110% (inactive).

As to `COc1cc(/C=C2/C=C(c3ccc(C(C)(C)C)cc3)N(CCc3ccc(S(N)(=O)=O)cc3)C2=O)cc(OC)c1OC`, the growth is 79.2% (inactive). Under `Nc1[nH]nc(Nc2ccccc2)c1-c1nc2ccccc2s1` stands 26.8% (inactive).

For the origin of these results see PubChem BioAssay (NCI).
